Some of the results follow. The true hit rate is not given.
Target: furin, P09958
Assay: furin cleavage Z-score vs untreated control; higher = more cleavage, active = 3.5 or more, inactive = 1 or less, 8 variable residues between constant flanks
Procedure, shortened: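 In 50 mM HEPES pH 7.5 with CaCl2 and NaCl, purified furin was incubated with bead-anchored 8-mer peptide–cDNA fusions at 1:10 enzyme:substrate in 0.01 ml. Incubation times were 7.5, 15 and 30 min. DNA set free by cleavage was adapter-tagged by PCR and sequenced, with read counts taken as abundance. Log counts relative to furin-free reactions, after lowess adjustment and median absolute deviation scaling, form the cleavage Z-score.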

furin, P09958, sequence (P09958 whole entry): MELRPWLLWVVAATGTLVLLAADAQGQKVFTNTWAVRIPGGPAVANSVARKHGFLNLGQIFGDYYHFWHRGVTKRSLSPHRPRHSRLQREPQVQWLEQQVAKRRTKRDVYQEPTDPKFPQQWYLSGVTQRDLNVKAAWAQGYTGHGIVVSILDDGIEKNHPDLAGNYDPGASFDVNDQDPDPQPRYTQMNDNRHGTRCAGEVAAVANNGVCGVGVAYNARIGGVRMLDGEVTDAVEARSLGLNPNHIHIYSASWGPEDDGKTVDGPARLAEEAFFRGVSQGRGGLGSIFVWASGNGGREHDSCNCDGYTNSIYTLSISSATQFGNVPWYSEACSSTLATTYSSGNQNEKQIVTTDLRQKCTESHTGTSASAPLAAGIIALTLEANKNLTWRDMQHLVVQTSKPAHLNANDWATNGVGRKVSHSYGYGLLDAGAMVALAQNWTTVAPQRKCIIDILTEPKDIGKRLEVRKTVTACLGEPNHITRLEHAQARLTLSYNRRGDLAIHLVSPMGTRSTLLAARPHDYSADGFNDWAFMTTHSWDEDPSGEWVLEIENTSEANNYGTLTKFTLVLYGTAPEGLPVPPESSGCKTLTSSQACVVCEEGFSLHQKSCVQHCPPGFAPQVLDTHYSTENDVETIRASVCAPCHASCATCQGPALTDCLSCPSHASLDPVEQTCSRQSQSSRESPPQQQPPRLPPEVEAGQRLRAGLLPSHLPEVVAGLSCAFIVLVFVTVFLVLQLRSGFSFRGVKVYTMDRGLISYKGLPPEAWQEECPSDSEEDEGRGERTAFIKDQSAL

| Sequence | furin cleavage Z-score (7.5 min) | furin cleavage Z-score (15 min) | furin cleavage Z-score (30 min) |
| --- | --- | --- | --- |
| CAAGVQEDAAAGNASASA [HC1534] | 0.273 (inactive) | -0.401 (inactive) | -1.13 (inactive) |
| CAEKPCHRPSAGNASASA [HC2334] | -0.309 (inactive) | 0.292 (inactive) | 0.19 (inactive) |
| CADRMEECSQAGNASASA [HC1813] | 0.635 (inactive) | -0.476 (inactive) | -0.0128 (inactive) |
| CARWPRSDPEAGNASASA [FS-1807] | 2.83 | 2.73 | 4.21 (active) |
| CARWNRFAMIAGNASASA [FS-2200] | 0.704 (inactive) | -0.675 (inactive) | -0.478 (inactive) |
| CARSARSAPEAGNASASA [FS-2377] | 7.91 (active) | 9.89 (active) | 6.92 (active) |
| CARSARSVARAGNASASA [FS-3075] | 5.33 (active) | 7.5 (active) | 6.53 (active) |
| CARSIKSVPEAGNASASA [FS-1927] | 0.273 (inactive) | -0.944 (inactive) | 0.475 (inactive) |
| CARTWRSVPEAGNASASA [FS-2528] | 0.349 (inactive) | 0.625 (inactive) | 1.35 |
| CASTWCSAHLAGNASASA [HC2508] | 0.983 (inactive) | 0.815 (inactive) | 0.802 (inactive) |
| CAMILMTHFFAGNASASA [HC1582] | -0.371 (inactive) | -0.697 (inactive) | -2.29 (inactive) |
| CAHCTTPCSGAGNASASA [HC1955] | -1.08 (inactive) | -1.68 (inactive) | 0.655 (inactive) |
| CAEQVVCCSMAGNASASA [HC2142] | -0.416 (inactive) | -0.852 (inactive) | 2.1 |
| CAPEKRAKRGAGNASASA [FS-1044] | 10.2 (active) | 9.94 (active) | 7.39 (active) |
| CAGHQREKRGAGNASASA [FS-428] | 11.3 (active) | 13.2 (active) | 10.6 (active) |
| CASVSREDRGAGNASASA [FS-1491] | -0.464 (inactive) | -0.739 (inactive) | -0.69 (inactive) |
| CAKCDELAAKAGNASASA [HC860] | 1.37 | 1.03 | -0.237 (inactive) |
| CAKVKREAEKAGNASASA [FS-1674] | 5.11 (active) | 4.39 (active) | 5.05 (active) |
| CAEPPEAKRGAGNASASA [FS-1117] | 0.349 (inactive) | -1.82 (inactive) | -0.871 (inactive) |
| CARQKKLAEKAGNASASA [FS-2585] | 0.116 (inactive) | -2.1 (inactive) | 0.509 (inactive) |
| CAPEKRSVFAAGNASASA [FS-2874] | -0.508 (inactive) | -0.764 (inactive) | -1.36 (inactive) |
| CAKVKREKRGAGNASASA [FS-454] | 11.2 (active) | 10.5 (active) | 9.94 (active) |
| CAPKPCGIVPAGNASASA [HC406] | 0.0213 (inactive) | 0.68 (inactive) | 1.33 |
| CAESKRLVDTAGNASASA [FS-1880] | -0.698 (inactive) | 0.318 (inactive) | 0.434 (inactive) |

| Sequence | furin cleavage Z-score (7.5 min) | furin cleavage Z-score (15 min) | furin cleavage Z-score (30 min) |
| --- | --- | --- | --- |
| CAEVVTSTTVAGNASASA [HC2238] | -0.88 (inactive) | -1.41 (inactive) | 0.307 (inactive) |
| CAKVKRSQGDAGNASASA [FS-1985] | 3.98 (active) | 3.48 | 3.75 (active) |
| CARQPRSNGDAGNASASA [FS-2292] | 0.463 (inactive) | -0.49 (inactive) | 1.56 |
| CAGFDRKKRGAGNASASA [FS-238] | 9.36 (active) | 9.95 (active) | 8.88 (active) |
| CAQRNLKKRGAGNASASA [FS-914] | 10.1 (active) | 13.1 (active) | 11.1 (active) |
| CALRNRLFRGAGNASASA [FS-359] | 0.887 (inactive) | 1.52 | -0.676 (inactive) |
| CALRTREKRGAGNASASA [FS-549] | 7.16 (active) | 7.31 (active) | 5.83 (active) |
| CALHKRQVGDAGNASASA [FS-1675] | -0.324 (inactive) | -0.439 (inactive) | 0.074 (inactive) |
| CATTPHSGSWAGNASASA [HC49] | -0.934 (inactive) | -0.777 (inactive) | -0.65 (inactive) |
| CAEDRDRSELAGNASASA [HC488] | 0.995 (inactive) | 1.63 | 0.694 (inactive) |
| CARTPCSAHLAGNASASA [HC2473] | 0.852 (inactive) | -0.775 (inactive) | 2.15 |
| CAITPCSAHLAGNASASA [HC2464] | -1.38 (inactive) | 0.00684 (inactive) | -0.357 (inactive) |
| CATCPCSGSWAGNASASA [HC1860] | -0.794 (inactive) | -0.696 (inactive) | -0.69 (inactive) |
| CAMTPCSGSWAGNASASA [HC1826] | -0.934 (inactive) | -2.45 (inactive) | -0.784 (inactive) |
| CATFAVEKRGAGNASASA [FS-1289] | 1.19 | 0.186 (inactive) | 0.573 (inactive) |
| CAAPHREKRGAGNASASA [FS-398] | 10.8 (active) | 11.4 (active) | 9.9 (active) |
| CAARGRYSRGAGNASASA [FS-1622] | 1.05 | 0.971 (inactive) | 1.84 |
| CAEVVWSTWVAGNASASA [HC127] | 0.227 (inactive) | 0.0628 (inactive) | -0.337 (inactive) |
| CARYRRLTGDAGNASASA [FS-1843] | -1.17 (inactive) | -0.169 (inactive) | 1.01 |
| CARYCRGVSAAGNASASA [FS-1941] | -0.864 (inactive) | -0.376 (inactive) | -0.444 (inactive) |
| CARYRRCVGWAGNASASA [FS-2389] | 3.27 | 2.12 | 5.02 (active) |
| CAKQRRIVGIAGNASASA [FS-2869] | 0.0283 (inactive) | -0.751 (inactive) | 0.888 (inactive) |
| CARYRRTVGIAGNASASA [FS-2851] | 2.96 | 3.86 (active) | 6.08 (active) |
| CARMCRVAGWAGNASASA [FS-2046] | 0.157 (inactive) | -0.469 (inactive) | 0.75 (inactive) |
